{"source": "paper PMC4552634", "about": "“A New Set of Chemical Starting Points with Plasmodium falciparum Transmission-Blocking Potential for Antimalarial Drug Discovery” (PLoS ONE, 2015)", "note": "Hit rate of the full screen: of about 13,000 compounds, about 3,200 (25%) showed an effect of 50% or more. This is one part of the list."}
{"tested_on": "P. falciparum stage V gametocytes", "parameters": "BacTiter-Glo ATP luminescence viability of purified stage V gametocytes in 384-well plates, per cent inhibition versus DMSO", "conditions": "48 h, 5 µM; inhibitor", "units": {"% Inhibition": "%"}}
{"compound": "COc1ccc(CNCc2ccc(F)cc2)cc1-c1cccc(S(=O)(=O)NCCN2CCCC2)c1", "note": "[TCMDC-132223]", "% Inhibition": 101.2}
{"compound": "CCCCCCCCc1[nH]c(C)c(Br)c(=O)c1Br", "note": "[TCMDC-137433]", "% Inhibition": 43.41}
{"compound": "COc1ccc(CCCN2C(=O)C(c3ccccc3)(c3ccccc3)N=C2N)cc1", "note": "[TCMDC-136503]", "% Inhibition": -39.16}
{"compound": "COc1ccc2nccc([C@@H](O)CN3CCC(NC(=O)C(c4cc5ccccc5s4)N4CC(C)OC(C)C4)CC3)c2c1", "note": "(stereo partly drawn) [TCMDC-140995]", "% Inhibition": 7.748}
{"compound": "Cc1[nH]cc(Br)c(=O)c1-c1ccc(Oc2ccc(OC(F)(F)F)cc2)cc1", "note": "[TCMDC-136197]", "% Inhibition": -4.559}
{"compound": "N#Cc1cc(C(=O)Nc2ccccc2)c(N)nc1SCC(=O)NC(c1ccccc1)c1cccs1", "note": "(stereo not drawn) [TCMDC-124880]", "% Inhibition": -24.84}
{"compound": "COc1cc(F)c2ncc(Cl)c([C@@H](O)CN3CCC(NCc4ccc5c(n4)NC(=O)CO5)CC3)c2c1", "note": "[TCMDC-135488]", "% Inhibition": 20.51}
{"compound": "CC(C)COc1ccc(Cl)cc1Cc1ccc(-c2nc3c(cnc4ccccc43)[nH]2)o1", "note": "[TCMDC-136650]", "% Inhibition": 61.46}
{"compound": "Cc1ccc(NC(=S)N2CCCN(CCCCCNC(=O)/C=C/c3ccc(Cl)c(Cl)c3)CC2)cc1Cl", "note": "[TCMDC-135895]", "% Inhibition": -0.4693}
{"compound": "O=C(Nc1ccc2c(c1)CN(Cc1ccc(N3CCCC3)o1)CCC2)c1ccoc1", "note": "[TCMDC-134723]", "% Inhibition": -9.381}
{"compound": "N#Cc1cccc(C(=O)N2CCOC(CCN3CCC(c4ccccc4)CC3)(c3ccc(Cl)c(Cl)c3)C2)c1", "note": "(centres unmarked) [TCMDC-135335]", "% Inhibition": 20.78}
{"compound": "Cc1ncccc1C(=O)Nc1ccc(-c2cccc(-c3nc4c(C)cccc4[nH]3)c2)cc1", "note": "[TCMDC-136862]", "% Inhibition": -37.31}
{"compound": "NCC1CCCN1Cc1ccc(-c2cccc(-c3nc4ccc(C(F)(F)F)cc4[nH]3)c2)cc1", "note": "(centres unmarked) [TCMDC-132990]", "% Inhibition": 70.04}
{"compound": "O=[N+]([O-])c1ccc2c(c1)c1ccccc1n2Cc1ccccc1O", "note": "[TCMDC-124344]", "% Inhibition": 66.38}
{"compound": "CC(C)OCCCNC(=O)c1nc(-c2cccc(C(F)(F)F)c2)sc1C(C)C", "note": "[TCMDC-133788]", "% Inhibition": 3.705}
{"compound": "Cc1cc(N2CCN(C(=O)OC(C)(C)C)CC2)ccc1N", "note": "[TCMDC-125886]", "% Inhibition": -87.61}
{"compound": "COCc1nc(-c2ccccc2)nc(N2CCN(C(=O)NC(C)C)CC2)c1Cc1ccccc1F", "note": "[TCMDC-124782]", "% Inhibition": 9.126}
{"compound": "NCC1CCCN1Cc1ccc(-c2ccc(-c3nc4cc(C(F)(F)F)ccc4[nH]3)s2)cc1.O=C(O)C(F)(F)F", "note": "(centres unmarked) [TCMDC-133000]", "% Inhibition": 16.97}
{"compound": "Cc1ccc(C(NC(=O)C2CCCCC2)c2ccc3cccnc3c2O)cc1", "note": "(stereo not drawn) [TCMDC-123654]", "% Inhibition": 50.75}
{"compound": "CCCC(C)Nc1nc(C)cc(NCCC(=O)Nc2ccc(OC)cc2)n1", "note": "(stereo not drawn) [TCMDC-134762]", "% Inhibition": 20.26}
